Test results taken from PubChem BioAssay (Tox21).
Inconclusive results are not listed. Entries that show only a call come without a potency. Active and inactive are the calls of the source. The call rests on the fitted dose curve; in most records, active means well fitted inhibition curve with a large enough effect in the repeat runs; inconclusive means weak or mixed curves, or effect the other way; inactive means no such curve, though single readings can be large or run the other way.

Experiment: qHTS assay to identify small molecule antagonists of the retinoic acid receptor (RAR) signaling pathway (AID 1159552; further: nearly all actives have a fitted effect of over 50% in size)
Details: C3RL4 RARE luciferase reporter, retinol-stimulated, 6 h; series mostly up to 92.4 µM
Source text: National Center for Advancing Translational Sciences [NCATS]
NIH Chemical Genomics Center [NCGC]
U.S. Environmental Protection Agency [EPA]
National Institutes of Environmental Health Sciences [NIEHS]
National Toxicology Program [NTP]
U.S. Food and Drug Administration [FDA]
All-trans Retinoic acid (atRA) is the potent natural metabolite of retinol and plays an important role in normal embryonic development and maintenance of cellular phenotype in adult animals. atRA is the activating ligand for the retinoic acid receptors (RARs) which form heterodimers with retinoid X receptors (RXRs) on the retinoic acid response element (RARE). Through activation of the RAR/RXRs nuclear receptors, atRA regulates the transcription of a large number of protein-coding genes and regulatory RNAs. Intracellular levels of atRA are controlled by the retinol signaling pathway (RSP) that regulates the biosynthesis and catabolism of atRA to maintain physiological levels. Chemicals that interfere with the RSP can cause abnormal intracellular levels of atRA and therefore are potential developmental toxicants. To assess compounds for the potential adverse effect on embryonic development through interfering with retinol signaling, a cell-based RARE luciferase reporter gene assay was used. C3RL4 cell line (OARSA/CFSAN/FDA, Laurel, MD) was used to screen Tox21 10K compound library for identifying inhibitors of the RSP.
Tox21 Assay Protocol Summary:
C3RL4 cells were seeded at 1,000/well in 4 uL of assay medium into white solid 1,536-well tissue culture plates (Greiner Bio-One North America Inc. Monroe, NC) using a Multidrop Combi (Thermo Scientific, Waltham, MA) dispenser. After incubation at 37 C and 5% CO2 for an overnight, 23 nL of compounds dissolved in DMSO, positive control or DMSO only were transferred by a Pintool station (Kalypsys, San Diego, CA). One ul of 1 uM (final concentration) of Retinol was added right after the compound addition by using a Flying Reagent Dispenser (FRD) (Aurora Discovery, San Diego, CA). After 6 hr incubation at 37 C and 5% CO2, 5 uL of Amplite Luciferase reagent (AAT Bioquest Inc. Sunnyvale, CA) was added to each assay plate using an FRD. Luminescence was quantified on a ViewLux plate reader (PerkinElmer, Waltham, MA) after 30 min incubation at room temperature.
Potency means the concentration at half of the fitted maximal effect.

Row | Compound | Potency
1 | Cc1oncc1C(=O)Nc1ccc(C(F)(F)F)cc1 | inactive
2 | CC1=CC(O)CC(C)(C)C1 (stereo not given) | inactive
3 | CC(C)OCC1CO1 (stereo not given) | inactive
4 | CC1(C)C(=O)N(Br)C(=O)N1Cl | inactive
5 | CCCCCCCCCCCCCCC[C@H](O)[C@@H](N)CO | inactive
6 | CCOC(=O)N1CCC(n2c(=O)[nH]c3cc(Cl)ccc32)CC1 | inactive
7 | CC(=O)[C@H]1CC[C@H]2[C@@H]3C=CC4=CC(=O)CC[C@@]4(C)[C@@H]3CC[C@]12C | inactive
8 | ON(Cc1ccccc1)Cc1ccccc1 | inactive
9 | O=c1[nH]c2ccc(S(=O)CCN3CCC(Cc4ccc(F)cc4)CC3)cc2o1 (stereo not given) | inactive
10 | CO[C@@]12[C@H](COC(N)=O)C3=C(C(=O)C(C)=C(N)C3=O)N1C[C@@H]1N[C@@H]12 | 10.6 µM (active)
11 | COc1ccc(CCC(=O)c2c(O)cc(O[C@@H]3O[C@H](CO)[C@@H](O)[C@H](O)[C@H]3O[C@@H]3O[C@@H](C)[C@H](O)[C@@H](O)[C@H]3O)cc2O)cc1O | inactive
12 | CCOc1cc(N)c(Cl)cc1C(=O)NCC1CN(Cc2ccc(F)cc2)CCO1 (stereo not given) | inactive
13 | CCOC(=O)C(C)Oc1ccc(Oc2nc3ccc(Cl)cc3o2)cc1 (stereo not given) | inactive
14 | C[Si]1(C)O[Si](C)(C)O[Si](C)(C)O1 | inactive
15 | Oc1ccc(Nc2ccccc2)cc1 | inactive
16 | COC(=O)c1cc(Cl)ccc1NS(=O)(=O)C(F)(F)F | inactive
17 | CCCCN(CCCC)C(=S)SSC(=S)N(CCCC)CCCC | inactive
18 | O=C(O)C(Cc1cc(I)c(O)c(I)c1)c1ccccc1 (stereo not given) | inactive
19 | O=C(O)c1c(O)c(-c2ccccc2)nc2ccccc12 | inactive
20 | Cc1cc(O)c(C(C)C)cc1Cl | inactive

Row | Compound | Potency
21 | CCCOC(=O)c1ccc(C(=O)OCCC)nc1 | inactive
22 | CCN(Cc1cccc(S(=O)(=O)O)c1)c1ccc(C(=C2C=CC(=[N+](CC)Cc3cccc(S(=O)(=O)[O-])c3)C=C2)c2ccccc2)cc1 | inactive
23 | COc1ccc(C(=O)c2cccc(O)c2)c(OC)c1 | inactive
24 | COCCOC | 6.54 µM (active)
25 | CC(C)CCCC(=O)O | inactive
26 | Cc1nccn1-c1ccc(Sc2cccc(C3(C(N)=O)CCOCC3)c2)cc1 | 9.69 µM (active)
27 | Cc1nc2ccccc2s1 | inactive
28 | C=CCNc1nc(NCC=C)nc(N2CCN(C(c3ccc(F)cc3)c3ccc(F)cc3)CC2)n1 | inactive
29 | c1ccc(COCc2ccccc2)cc1 | inactive
30 | CCC(=O)Oc1ccc(/C(CC)=C(\CC)c2ccc(OC(=O)CC)cc2)cc1 | inactive
31 | CCCCN(CCCC)CCCOC(=O)c1ccc(N)cc1 | inactive
32 | CCCCC/C(=C\c1ccccc1)CO | inactive
33 | CCOC(=O)c1ccccc1OC | inactive
34 | O=C(O)c1cccnc1C(=O)O | inactive
35 | CCCOCCOCCO | inactive
36 | O=C(O)c1ccccc1NCCc1ccccc1 | inactive
37 | CCCC1C(CC)=CC(CC)=CN1c1ccccc1 (stereo not given) | inactive
38 | C=CC(C)(O)CCCC(C)CCCC(C)CCCC(C)C (stereo not given) | inactive
39 | Nc1ccc(S(=O)(=O)O)cc1 | inactive
40 | Cc1cc(S(=O)(=O)O)ccc1N=Nc1c(O)ccc2ccccc12 | inactive
